# In article PMC7862700, “An all-to-all approach to the identification of sequence-specific readers for epigenetic DNA modifications on cytosine”:
# How the values were obtained:
# Test in all cases: DAPPL (digital affinity profiling via proximity ligation, sequencing); 10 mM Tris-HCl pH 7.5, 50 mM NaCl, 1 mM DTT, 4% glycerol, room temperature, 30 min; GST-TFs on glutathione beads, 16-mer random dsDNA library, 0.1% formaldehyde crosslink after washing; high values mean tight binding
# [1] = molecular target: T1, FEV (Homo sapiens, UniProt Q99581 1-238); conditions: protein: recombinant; tags: N-terminal GST; dsDNA, one strand shown
# T1 sequence: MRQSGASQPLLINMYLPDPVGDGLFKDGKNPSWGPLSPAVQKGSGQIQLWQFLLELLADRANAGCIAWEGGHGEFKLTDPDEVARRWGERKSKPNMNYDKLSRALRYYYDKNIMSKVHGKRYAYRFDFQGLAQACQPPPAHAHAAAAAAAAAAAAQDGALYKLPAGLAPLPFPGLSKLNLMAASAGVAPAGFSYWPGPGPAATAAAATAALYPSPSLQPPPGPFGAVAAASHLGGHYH
# In short: (§1)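 Human transcription factors were made in yeast as GST fusions, captured on glutathione beads and barcoded with DNA. With a tag-only sample included, the pool was incubated with 200 nmole of a random double-stranded 16-mer DNA library in Tris/NaCl/DTT/glycerol buffer at room temperature for 30 min, then crosslinked with 0.1% formaldehyde after washing, ligated by proximity, amplified and sequenced. For binding signal, each hexamer's read frequency for a factor is divided by its frequency for the tag-only sample.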
# [2] = molecular target: ETV5 (Homo sapiens, UniProt P41161 1-510); conditions: protein: recombinant; tags: N-terminal GST; dsDNA, one strand shown
# ETV5, sequence (P41161 whole entry): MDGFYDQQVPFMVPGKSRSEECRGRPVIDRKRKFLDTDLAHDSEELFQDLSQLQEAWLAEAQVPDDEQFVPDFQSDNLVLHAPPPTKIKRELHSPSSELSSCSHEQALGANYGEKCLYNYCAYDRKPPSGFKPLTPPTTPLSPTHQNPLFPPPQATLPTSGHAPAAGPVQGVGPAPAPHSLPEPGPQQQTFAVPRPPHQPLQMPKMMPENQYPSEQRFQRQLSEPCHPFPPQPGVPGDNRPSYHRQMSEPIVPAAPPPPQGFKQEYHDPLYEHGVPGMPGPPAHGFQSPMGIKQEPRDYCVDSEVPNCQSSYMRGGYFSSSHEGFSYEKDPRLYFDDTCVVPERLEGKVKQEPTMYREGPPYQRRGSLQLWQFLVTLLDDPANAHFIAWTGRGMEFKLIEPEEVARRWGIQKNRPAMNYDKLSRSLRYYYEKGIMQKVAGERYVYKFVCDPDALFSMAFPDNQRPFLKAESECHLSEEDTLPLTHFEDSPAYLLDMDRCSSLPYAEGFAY
# In short: as §1
# [3] = molecular target: HSF1 (Homo sapiens, UniProt Q00613 1-529); conditions: protein: recombinant; tags: N-terminal GST; chain copies: 3; dsDNA, one strand shown
# HSF1, sequence (Q00613 whole entry): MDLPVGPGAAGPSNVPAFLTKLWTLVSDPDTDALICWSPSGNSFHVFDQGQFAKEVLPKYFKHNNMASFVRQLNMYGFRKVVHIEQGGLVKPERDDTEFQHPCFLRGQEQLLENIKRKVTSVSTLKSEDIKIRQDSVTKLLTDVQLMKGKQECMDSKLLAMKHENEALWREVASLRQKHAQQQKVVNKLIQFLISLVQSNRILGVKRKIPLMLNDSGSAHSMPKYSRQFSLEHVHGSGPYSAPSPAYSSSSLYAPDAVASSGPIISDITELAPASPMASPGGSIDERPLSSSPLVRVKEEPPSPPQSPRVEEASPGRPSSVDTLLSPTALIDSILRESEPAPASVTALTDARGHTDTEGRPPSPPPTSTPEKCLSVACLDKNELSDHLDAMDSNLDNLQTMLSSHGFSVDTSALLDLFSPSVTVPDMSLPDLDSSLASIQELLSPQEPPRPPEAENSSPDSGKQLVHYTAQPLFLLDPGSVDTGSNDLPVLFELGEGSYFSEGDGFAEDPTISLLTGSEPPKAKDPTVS
# In short: as §1
# [4] = molecular target: T2, SPIC (Homo sapiens, UniProt Q8N5J4 1-248); conditions: protein: recombinant; tags: N-terminal GST; dsDNA, one strand shown
# T2 sequence: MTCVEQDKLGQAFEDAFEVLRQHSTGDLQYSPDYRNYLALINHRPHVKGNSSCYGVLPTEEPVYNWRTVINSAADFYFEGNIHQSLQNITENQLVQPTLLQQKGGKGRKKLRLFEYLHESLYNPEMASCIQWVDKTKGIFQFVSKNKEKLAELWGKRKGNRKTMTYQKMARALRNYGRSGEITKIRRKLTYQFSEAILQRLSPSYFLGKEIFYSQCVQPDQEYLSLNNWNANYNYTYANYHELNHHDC
# In short: as §1
# [5] = molecular target: ELF4 (Homo sapiens, UniProt Q99607 1-663); conditions: protein: recombinant; tags: N-terminal GST; dsDNA, one strand shown
# ELF4, sequence (Q99607 whole entry): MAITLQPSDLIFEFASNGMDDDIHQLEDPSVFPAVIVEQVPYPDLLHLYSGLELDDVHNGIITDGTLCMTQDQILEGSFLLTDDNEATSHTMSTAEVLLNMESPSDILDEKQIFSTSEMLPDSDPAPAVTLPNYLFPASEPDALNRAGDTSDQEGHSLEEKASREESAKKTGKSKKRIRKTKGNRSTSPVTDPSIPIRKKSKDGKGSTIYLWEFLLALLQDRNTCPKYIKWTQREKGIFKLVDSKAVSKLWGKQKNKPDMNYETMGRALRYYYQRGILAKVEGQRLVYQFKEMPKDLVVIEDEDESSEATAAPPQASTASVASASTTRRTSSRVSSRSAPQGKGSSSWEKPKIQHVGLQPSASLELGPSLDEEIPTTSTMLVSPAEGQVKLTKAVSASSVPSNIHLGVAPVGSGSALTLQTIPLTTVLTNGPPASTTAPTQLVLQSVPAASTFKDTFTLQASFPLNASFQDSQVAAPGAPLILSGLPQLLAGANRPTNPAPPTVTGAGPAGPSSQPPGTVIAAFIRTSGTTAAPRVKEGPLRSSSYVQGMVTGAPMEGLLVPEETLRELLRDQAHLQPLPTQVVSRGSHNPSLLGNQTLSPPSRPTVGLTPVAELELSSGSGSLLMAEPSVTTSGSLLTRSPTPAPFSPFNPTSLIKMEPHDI
# In short: as §1
# [6] = molecular target: T3, ELK4 (Homo sapiens, UniProt P28324-2 1-405); conditions: protein: recombinant; tags: N-terminal GST; dsDNA, one strand shown
# T3 sequence: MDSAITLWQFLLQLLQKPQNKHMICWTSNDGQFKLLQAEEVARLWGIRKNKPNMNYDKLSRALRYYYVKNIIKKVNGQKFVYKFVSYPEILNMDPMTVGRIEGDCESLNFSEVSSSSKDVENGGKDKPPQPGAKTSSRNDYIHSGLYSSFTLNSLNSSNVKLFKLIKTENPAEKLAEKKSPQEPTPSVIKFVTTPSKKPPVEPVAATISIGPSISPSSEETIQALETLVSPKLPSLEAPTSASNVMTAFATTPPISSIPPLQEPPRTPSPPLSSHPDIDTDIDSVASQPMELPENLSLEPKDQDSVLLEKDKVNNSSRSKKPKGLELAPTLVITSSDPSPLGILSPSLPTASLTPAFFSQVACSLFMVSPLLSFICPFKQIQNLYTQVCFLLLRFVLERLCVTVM
# In short: as §1
# [7] = molecular target: T4, ETV2 (Homo sapiens, UniProt O00321 1-342); conditions: protein: recombinant; tags: N-terminal GST; dsDNA, one strand shown
# T4 sequence: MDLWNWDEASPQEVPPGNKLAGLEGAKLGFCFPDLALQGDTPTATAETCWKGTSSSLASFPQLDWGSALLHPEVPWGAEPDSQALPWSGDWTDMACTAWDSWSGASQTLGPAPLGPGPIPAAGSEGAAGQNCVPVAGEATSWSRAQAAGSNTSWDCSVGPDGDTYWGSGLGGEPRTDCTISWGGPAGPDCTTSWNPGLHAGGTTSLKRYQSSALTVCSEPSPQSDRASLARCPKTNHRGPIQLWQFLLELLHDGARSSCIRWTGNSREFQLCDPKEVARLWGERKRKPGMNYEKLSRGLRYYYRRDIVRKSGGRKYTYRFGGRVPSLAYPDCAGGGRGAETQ
# In short: as §1
# [8] = molecular target: T5, ELF3 (Homo sapiens, UniProt P78545 1-371); conditions: protein: recombinant; tags: N-terminal GST; dsDNA, one strand shown
# T5 sequence: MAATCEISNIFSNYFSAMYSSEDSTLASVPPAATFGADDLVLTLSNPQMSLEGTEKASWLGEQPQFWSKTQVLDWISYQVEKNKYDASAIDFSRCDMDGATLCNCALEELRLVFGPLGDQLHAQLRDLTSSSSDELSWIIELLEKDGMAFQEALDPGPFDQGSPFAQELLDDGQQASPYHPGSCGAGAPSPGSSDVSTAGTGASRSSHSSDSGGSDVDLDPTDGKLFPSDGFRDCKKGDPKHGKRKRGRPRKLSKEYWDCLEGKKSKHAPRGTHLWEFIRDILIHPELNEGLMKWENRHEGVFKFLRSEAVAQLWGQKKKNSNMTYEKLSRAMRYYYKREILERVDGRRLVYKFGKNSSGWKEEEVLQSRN
# In short: as §1
# [9] = molecular target: CRX (Homo sapiens, UniProt O43186 1-299); conditions: protein: recombinant; tags: N-terminal GST; dsDNA, one strand shown
# CRX, sequence (O43186 whole entry): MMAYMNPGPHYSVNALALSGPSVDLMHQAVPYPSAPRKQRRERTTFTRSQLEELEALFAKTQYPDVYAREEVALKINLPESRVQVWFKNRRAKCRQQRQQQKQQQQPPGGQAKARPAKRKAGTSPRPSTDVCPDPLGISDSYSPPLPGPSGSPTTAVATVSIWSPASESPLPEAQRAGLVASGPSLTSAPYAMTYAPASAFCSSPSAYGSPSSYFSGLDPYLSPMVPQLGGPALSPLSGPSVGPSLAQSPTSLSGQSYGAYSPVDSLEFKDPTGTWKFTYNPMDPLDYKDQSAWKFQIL
# In short: as §1
# [10] = molecular target: ETV1 (Homo sapiens, UniProt P50549 1-477); conditions: protein: recombinant; tags: N-terminal GST; dsDNA, one strand shown
# ETV1, sequence (P50549 whole entry): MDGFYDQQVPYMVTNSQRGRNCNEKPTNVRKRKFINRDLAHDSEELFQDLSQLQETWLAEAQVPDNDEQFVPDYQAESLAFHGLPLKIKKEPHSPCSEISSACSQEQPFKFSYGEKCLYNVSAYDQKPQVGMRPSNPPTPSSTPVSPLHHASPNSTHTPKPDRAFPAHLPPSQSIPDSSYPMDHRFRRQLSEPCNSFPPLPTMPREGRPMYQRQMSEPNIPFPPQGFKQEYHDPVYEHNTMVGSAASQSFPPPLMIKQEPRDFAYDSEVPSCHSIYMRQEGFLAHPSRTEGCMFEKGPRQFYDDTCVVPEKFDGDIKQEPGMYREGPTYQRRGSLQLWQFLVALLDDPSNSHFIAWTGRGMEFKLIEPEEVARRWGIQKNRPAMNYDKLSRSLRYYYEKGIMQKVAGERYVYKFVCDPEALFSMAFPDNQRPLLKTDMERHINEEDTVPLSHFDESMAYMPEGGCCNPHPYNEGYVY
# In short: as §1
# [11] = molecular target: T6, ERF (Homo sapiens, UniProt P50548 1-548); conditions: protein: recombinant; tags: N-terminal GST; dsDNA, one strand shown
# T6 sequence: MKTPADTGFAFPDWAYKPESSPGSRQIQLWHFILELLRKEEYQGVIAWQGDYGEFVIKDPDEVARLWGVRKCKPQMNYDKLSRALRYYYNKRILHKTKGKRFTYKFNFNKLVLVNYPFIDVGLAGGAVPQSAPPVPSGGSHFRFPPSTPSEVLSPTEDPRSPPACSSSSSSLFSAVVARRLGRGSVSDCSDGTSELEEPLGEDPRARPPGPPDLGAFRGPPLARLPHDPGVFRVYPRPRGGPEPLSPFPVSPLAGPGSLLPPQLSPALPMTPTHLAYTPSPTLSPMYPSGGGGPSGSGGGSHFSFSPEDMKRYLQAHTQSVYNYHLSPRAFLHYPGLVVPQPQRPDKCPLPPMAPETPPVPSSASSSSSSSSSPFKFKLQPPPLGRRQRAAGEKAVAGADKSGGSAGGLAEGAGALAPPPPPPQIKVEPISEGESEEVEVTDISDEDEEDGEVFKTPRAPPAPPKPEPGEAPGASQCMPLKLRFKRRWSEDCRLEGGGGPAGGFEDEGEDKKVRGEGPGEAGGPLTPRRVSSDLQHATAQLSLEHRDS
# In short: as §1
# [12] = molecular target: T7, ETV3L (Homo sapiens, UniProt Q6ZN32 1-361); conditions: protein: recombinant; tags: N-terminal GST; dsDNA, one strand shown
# T7 sequence: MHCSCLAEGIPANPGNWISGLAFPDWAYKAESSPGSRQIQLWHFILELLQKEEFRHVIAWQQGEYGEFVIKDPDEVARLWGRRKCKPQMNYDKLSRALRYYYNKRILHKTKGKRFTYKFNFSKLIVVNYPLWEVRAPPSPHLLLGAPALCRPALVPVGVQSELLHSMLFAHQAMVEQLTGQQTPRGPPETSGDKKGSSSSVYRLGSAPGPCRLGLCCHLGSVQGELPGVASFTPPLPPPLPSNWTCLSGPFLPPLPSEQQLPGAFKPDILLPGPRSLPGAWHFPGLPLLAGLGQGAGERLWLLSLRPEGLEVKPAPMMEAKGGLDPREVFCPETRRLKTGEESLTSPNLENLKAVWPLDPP
# In short: as §1
# [13] = molecular target: T8, ETS2 (Homo sapiens, UniProt P15036 1-469); conditions: protein: recombinant; tags: N-terminal GST; dsDNA, one strand shown
# T8 sequence: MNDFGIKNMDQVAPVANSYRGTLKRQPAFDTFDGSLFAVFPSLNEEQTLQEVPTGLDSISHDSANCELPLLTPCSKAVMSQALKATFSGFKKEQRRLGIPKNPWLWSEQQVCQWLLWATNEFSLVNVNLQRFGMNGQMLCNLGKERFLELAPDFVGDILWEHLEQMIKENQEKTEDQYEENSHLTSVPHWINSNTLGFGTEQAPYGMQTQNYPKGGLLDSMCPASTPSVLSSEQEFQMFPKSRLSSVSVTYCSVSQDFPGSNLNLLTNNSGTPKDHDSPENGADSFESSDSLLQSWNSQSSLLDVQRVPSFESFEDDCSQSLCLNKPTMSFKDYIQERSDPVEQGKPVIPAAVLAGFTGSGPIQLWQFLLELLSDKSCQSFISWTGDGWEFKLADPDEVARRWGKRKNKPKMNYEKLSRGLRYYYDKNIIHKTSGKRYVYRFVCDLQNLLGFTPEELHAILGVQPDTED
# In short: as §1
# [14] = molecular target: T9, SPDEF (Homo sapiens, UniProt O95238 1-335); conditions: protein: recombinant; tags: N-terminal GST; dsDNA, one strand shown
# T9 sequence: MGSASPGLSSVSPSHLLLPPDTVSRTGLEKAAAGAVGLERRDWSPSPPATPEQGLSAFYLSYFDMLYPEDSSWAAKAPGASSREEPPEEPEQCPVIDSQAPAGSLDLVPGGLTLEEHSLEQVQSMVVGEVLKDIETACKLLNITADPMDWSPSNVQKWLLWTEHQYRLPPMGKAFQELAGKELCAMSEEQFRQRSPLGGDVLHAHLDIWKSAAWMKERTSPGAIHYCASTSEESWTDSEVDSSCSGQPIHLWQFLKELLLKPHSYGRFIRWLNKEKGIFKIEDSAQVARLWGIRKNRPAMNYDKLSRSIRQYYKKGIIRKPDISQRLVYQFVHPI
# In short: as §1
# [15] = molecular target: T10, ETV7 (Homo sapiens, UniProt Q9Y603 1-341); conditions: protein: recombinant; tags: N-terminal GST; dsDNA, one strand shown
# T10 sequence: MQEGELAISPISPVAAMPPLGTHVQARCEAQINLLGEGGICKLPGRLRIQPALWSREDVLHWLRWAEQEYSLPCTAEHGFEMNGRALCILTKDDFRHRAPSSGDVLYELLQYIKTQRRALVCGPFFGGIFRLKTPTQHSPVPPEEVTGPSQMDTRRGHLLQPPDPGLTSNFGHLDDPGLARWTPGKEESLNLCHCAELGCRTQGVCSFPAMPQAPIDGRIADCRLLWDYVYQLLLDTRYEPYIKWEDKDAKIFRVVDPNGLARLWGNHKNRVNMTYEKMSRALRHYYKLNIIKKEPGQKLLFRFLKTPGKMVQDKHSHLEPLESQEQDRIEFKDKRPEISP
# In short: as §1
# [16] = molecular target: T11, ELF5 (Homo sapiens, UniProt Q9UKW6-2 1-255); conditions: protein: recombinant; tags: N-terminal GST; dsDNA, one strand shown
# T11 sequence: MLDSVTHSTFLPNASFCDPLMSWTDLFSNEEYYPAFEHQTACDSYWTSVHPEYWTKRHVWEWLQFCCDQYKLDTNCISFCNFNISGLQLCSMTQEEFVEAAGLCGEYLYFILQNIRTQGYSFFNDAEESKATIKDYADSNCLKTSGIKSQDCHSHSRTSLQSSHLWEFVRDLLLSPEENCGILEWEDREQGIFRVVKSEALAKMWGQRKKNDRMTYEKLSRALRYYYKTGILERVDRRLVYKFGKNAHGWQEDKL
# In short: as §1
# [17] = molecular target: T12, ETV3 (Homo sapiens, UniProt P41162-2 1-143); conditions: protein: recombinant; tags: N-terminal GST; dsDNA, one strand shown
# T12 sequence: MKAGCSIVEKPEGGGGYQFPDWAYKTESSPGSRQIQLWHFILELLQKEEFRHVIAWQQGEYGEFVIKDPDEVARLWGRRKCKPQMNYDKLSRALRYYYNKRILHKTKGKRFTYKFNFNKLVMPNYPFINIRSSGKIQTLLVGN
# In short: as §1
# [18] = molecular target: ETV6 (Homo sapiens, UniProt P41212 1-452); conditions: protein: recombinant; tags: N-terminal GST; dsDNA, one strand shown
# ETV6, sequence (P41212 whole entry): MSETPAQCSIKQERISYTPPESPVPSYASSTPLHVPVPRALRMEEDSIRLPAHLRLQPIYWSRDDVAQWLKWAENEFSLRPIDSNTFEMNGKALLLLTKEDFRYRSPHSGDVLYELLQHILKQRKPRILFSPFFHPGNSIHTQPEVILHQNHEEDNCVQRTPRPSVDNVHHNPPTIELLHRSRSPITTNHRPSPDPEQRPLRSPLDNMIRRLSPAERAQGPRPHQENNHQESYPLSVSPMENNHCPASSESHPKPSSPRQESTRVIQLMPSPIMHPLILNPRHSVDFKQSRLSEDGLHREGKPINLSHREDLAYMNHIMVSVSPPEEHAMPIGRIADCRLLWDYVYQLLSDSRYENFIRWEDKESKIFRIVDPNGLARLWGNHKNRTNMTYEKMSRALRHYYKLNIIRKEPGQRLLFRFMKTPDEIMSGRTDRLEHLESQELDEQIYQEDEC
# In short: as §1
sequence,measurement,setting,value
CTGCTC,binding signal,[1],"1.31 fold enrichment (6-mer frequency, TF over GST control)"
same,binding signal,[2],"1.26 fold enrichment (6-mer frequency, TF over GST control)"
same,binding signal,[3],"1.17 fold enrichment (6-mer frequency, TF over GST control)"
same,binding signal,[4],"1.39 fold enrichment (6-mer frequency, TF over GST control)"
same,binding signal,[5],"1.29 fold enrichment (6-mer frequency, TF over GST control)"
same,binding signal,[6],"1.45 fold enrichment (6-mer frequency, TF over GST control)"
same,binding signal,[7],"1.35 fold enrichment (6-mer frequency, TF over GST control)"
same,binding signal,[8],"1.18 fold enrichment (6-mer frequency, TF over GST control)"
same,binding signal,[9],"1.22 fold enrichment (6-mer frequency, TF over GST control)"
same,binding signal,[10],"1.21 fold enrichment (6-mer frequency, TF over GST control)"
same,binding signal,[11],"1.29 fold enrichment (6-mer frequency, TF over GST control)"
same,binding signal,[12],"1.43 fold enrichment (6-mer frequency, TF over GST control)"
same,binding signal,[13],"1.28 fold enrichment (6-mer frequency, TF over GST control)"
same,binding signal,[14],"1.26 fold enrichment (6-mer frequency, TF over GST control)"
same,binding signal,[15],"1.29 fold enrichment (6-mer frequency, TF over GST control)"
same,binding signal,[16],"1.29 fold enrichment (6-mer frequency, TF over GST control)"
same,binding signal,[17],"1.22 fold enrichment (6-mer frequency, TF over GST control)"
same,binding signal,[18],"1.16 fold enrichment (6-mer frequency, TF over GST control)"
